# Test results taken from PubChem BioAssay (Tox21).
# Values without a mark were called inactive. Results filed as inconclusive are left out. A call without a number means that no potency is given here. The source made the active and inactive calls. Unless noted, the call rests on the fitted dose curve; in most records, active means well fitted curve in the direction sought with a large enough effect in the repeat runs; inconclusive means weak or mixed curves; inactive means no such curve, though single readings can be large; an effect the other way counts as inactive or inconclusive.
# How the values were obtained:
# [1] = target: Nuclear receptor subfamily 1 group I member 3 (Homo sapiens) (UniProt Q14994); experiment: qHTS assay to identify small molecule antagonists of the constitutive androstane receptor (CAR) signaling pathway (AID 1224838);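 further: HepG2 cells stably expressing hCAR with CYP2B6 luciferase reporter stimulated by CITCO; nearly all actives have a fitted effect of over 40% in size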
# Sequence of Nuclear receptor subfamily 1 group I member 3 (Homo sapiens) (Q14994 whole entry, looked up): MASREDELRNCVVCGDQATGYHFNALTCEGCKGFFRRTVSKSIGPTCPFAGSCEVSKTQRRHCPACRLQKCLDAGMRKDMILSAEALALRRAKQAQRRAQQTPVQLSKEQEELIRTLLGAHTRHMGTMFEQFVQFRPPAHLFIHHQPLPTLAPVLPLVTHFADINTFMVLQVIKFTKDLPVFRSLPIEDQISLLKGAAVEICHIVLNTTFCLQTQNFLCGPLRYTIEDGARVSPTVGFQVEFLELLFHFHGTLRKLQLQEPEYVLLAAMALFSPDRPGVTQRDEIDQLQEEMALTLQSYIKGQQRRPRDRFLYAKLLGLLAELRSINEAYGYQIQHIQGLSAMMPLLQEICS
# Procedure, shortened: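 Luminescence from a CYP2B6-2.2kb promoter reporter in hCAR-expressing HepG2 cells reflects CAR signaling. Cells received compounds at 15 concentrations and 50 nM CITCO (final), then incubated 24 h at 37 C/5% CO2.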
# [2] = qHTS assay to identify small molecule agonists of H2AX - cell viability counter screen (AID 1224847; calls by dose curve;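 further: wild-type CHO-K1 cells; top concentration of the series differs between compounds; nearly all actives have a fitted effect of over 30% in size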)
# Procedure, shortened: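 For this counter screen, overnight-attached CHO-K1 cells received test compounds (15 concentrations, 0.76% DMSO final); 3 hr later at 37C, CellTiter-Glo reagent was added and luminescence recorded after 30 min at room temperature.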
# [3] = qHTS RealTime-Glo MT Cell Viability Assay in HepG2 cells - 24 hour (AID 1224867); further: nearly all actives have a fitted effect of over 50% in size; further: potency means the concentration at half of the fitted maximal effect
# Procedure, shortened: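 HepG2 suspension premixed with RealTime-Glo reagents is plated at 600 cells per well and left 5 h at 37 C/5% CO2. Compounds in DMSO then go in, and bioluminescence reflecting viable cell number is recorded over 40 h.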
# [4] = A CellTox Green Cytotoxicity Assay to monitor cytotoxicity in HEK293 cells - 0 hour (AID 1224869); further: nearly all actives have a fitted effect of over 50% in size
# Procedure, shortened: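 Dead-cell fluorescence measured kinetically: asymmetric cyanine dye, HEK293, 600 cells/well, 5 h settle, 23 nL cpd/DMSO, 37 C, reads 0–40 h every 8 h.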
# [5] = target: Luciferin 4-monooxygenase (Photinus pyralis) (UniProt P08659); experiment: qHTS assay to identify small molecule inhibitors of firefly luciferase (AID 1224835); further: nearly all actives have a fitted effect of over 25% in size
# Sequence of Luciferin 4-monooxygenase (Photinus pyralis) (P08659 whole entry, looked up): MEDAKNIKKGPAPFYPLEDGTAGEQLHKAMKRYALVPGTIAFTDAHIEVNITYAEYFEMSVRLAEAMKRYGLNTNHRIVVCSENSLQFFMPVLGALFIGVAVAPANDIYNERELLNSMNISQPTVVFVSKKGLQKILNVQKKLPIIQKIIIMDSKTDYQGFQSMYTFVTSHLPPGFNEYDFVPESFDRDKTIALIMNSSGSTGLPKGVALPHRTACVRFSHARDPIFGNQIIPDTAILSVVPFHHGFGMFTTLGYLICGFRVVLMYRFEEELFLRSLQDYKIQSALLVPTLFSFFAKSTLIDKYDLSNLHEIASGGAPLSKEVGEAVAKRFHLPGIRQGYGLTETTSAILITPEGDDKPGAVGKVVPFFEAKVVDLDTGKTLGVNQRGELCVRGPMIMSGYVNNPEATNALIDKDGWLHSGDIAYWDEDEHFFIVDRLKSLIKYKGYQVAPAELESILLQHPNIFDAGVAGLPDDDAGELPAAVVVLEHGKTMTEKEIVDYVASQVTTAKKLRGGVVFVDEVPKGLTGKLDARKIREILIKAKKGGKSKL
# Procedure, shortened: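 Inhibition of purified Photinus luciferase is measured by luminescence. Substrate levels (D-luciferin, ATP) sit at their KM values. Each compound is tested in a concentration series.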
# [6] = qHTS assay to identify small molecule antagonists of the constitutive androstane receptor (CAR) signaling pathway - cell viability counter screen (AID 1224837); further: nearly all actives have a fitted effect of over 45% in size
# Procedure, shortened: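 Cells are seeded, rested 4 hr at 37 C/5% CO2, dosed with compound (15-point series) and 50 nM CITCO, incubated a further 23 hr, and then CellTiter-Fluor reagent is added before fluorescence is read. The line is HepG2 with stable hCAR and CYP2B6-2.2kb.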
# [7] = target: Nuclear receptor subfamily 1 group I member 3 (Homo sapiens) (UniProt Q14994); experiment: qHTS assay to identify small molecule agonists of the constitutive androstane receptor (CAR) signaling pathway (AID 1224839);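 further: HepG2 cells stably carrying human CAR and a CYP2B6 luciferase reporter; nearly all actives have a fitted effect of over 15% in size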
# Procedure, shortened: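 Readout: firefly luciferase luminescence via ONE-Glo. System: HepG2 double-stable for hCAR and CYP2B6-2.2kb. Conditions: 15-point compound titration, PK11195 at 0.75 uM final, 24 h incubation.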
# [8] = qHTS assay to identify small molecule antagonists of the estrogen related receptor signaling pathway with the pleiotropic PPARgamma coactivator (PGC) from Tox21 10K library - cell viability counter screen (AID 1224840; active means well fitted cell-killing curve with a large enough effect in the repeat runs, not every such curve was filed as active; further: nearly all actives have a fitted effect of over 40% in size)
# Procedure, shortened: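 Cell viability is measured by CellTiter-Fluor fluorescence in PGC/ERR cells that receive compounds after a 6-hour attachment period and are then incubated 17.5 hours at 37 C.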
# [9] = qHTS assay to identify small molecule antagonists of the estrogen related receptor signaling pathway with the pleiotropic PPARgamma coactivator (PGC) from Tox21 10K library (AID 1224841; call rule not given here; further: actives are mostly falling curves and most rising ones were filed inactive; nearly all actives have a fitted effect of over 50% in size; further: potency means the concentration at half of the fitted maximal effect)
# Procedure, shortened: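 Cells stably carrying the PGC/ERR reporter, seeded at 2,000 per well, received pin-transferred compounds 6 h post-plating. Exposure lasted 18 h at 37 C. Signal: One-Glo luminescence.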
# [10] = qHTS assay to identify small molecule agonists of the estrogen related receptor signaling pathway with the pleiotropic PPARgamma coactivator (PGC) from Tox21 10K library (AID 1224842); further: nearly all actives have a fitted effect of over 15% in size; further: potency means the concentration at half of the fitted maximal effect
# Procedure, shortened: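 Luminescence from One-Glo (30 min, room temperature) measured after PGC/ERR cells had 18 h at 37 C with pinned compound (23 nL in DMSO). Cells had been seeded at 2,000 per well and pre-incubated 6 h.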
# [11] = qHTS assay to identify small molecule agonists of the hypoxia (HIF-1) signaling pathway - cell viability counter screen (AID 1224844; calls by dose curve; further: nearly all actives have a fitted effect of over 50% in size)
# Procedure, shortened: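 Viability counter screen: HRE-bla ME-180 cells plated 5 hrs before compound addition, treated 17 hrs at 37C and 5% CO2, then CellTiter-Glo added after the FRET reporter read; luminescence after 30 min.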
# [12] = qHTS assay to identify small molecule antagonists of the estrogen related receptor (ERR) signaling pathway from Tox21 library (AID 1224848); further: nearly all actives have a fitted effect of over 50% in size; further: potency means the concentration at half of the fitted maximal effect
# Procedure, shortened: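 ERR cell line, 2,000 cells/well. 6 h settle, then compound (DMSO) added; 18 h at 37 C; ONE-Glo luminescence after 30 min RT.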
# [13] = qHTS RealTime-Glo MT Cell Viability Assay in HEK293 cells - 32 hour (AID 1224868); further: nearly all actives have a fitted effect of over 50% in size; further: potency means the concentration at half of the fitted maximal effect
# Procedure, shortened: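 Reads taken at 0, 8, 16, 24, 32 and 40 h from the same wells. HEK293 cells (600/well) carried RealTime-Glo reagents from seeding, with compound added after a 5 h settle at 37 C.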
# [14] = qHTS assay to identify small molecule antagonists of the estrogen related receptor (ERR) signaling pathway from Tox21 library - cell viability counter screen (AID 1224834); further: nearly all actives have a fitted effect of over 30% in size; further: potency means the concentration at half of the fitted maximal effect
# Procedure, shortened: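 Compounds in DMSO were pinned onto ERR cells that had been incubated for 6 h, and the plates were held at 37 C for 17.5 h. CellTiter-Fluor reagent was then added and fluorescence was measured after 30 min.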
# [15] = qHTS assay to identify small molecule agonists of the constitutive androstane receptor (CAR) signaling pathway - cell viability counter screen (AID 1224836); further: nearly all actives have a fitted effect of over 45% in size
# Procedure, shortened: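 Double-stable HepG2 hepatoma cells (hCAR plus CYP2B6-2.2kb) are treated for 23 h at 37 C with test compounds in 15-point concentration series. PK11195 at 0.75 uM final is co-added. Cell viability is quantified by CellTiter-Fluor.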
# [16] = qHTS assay to identify small molecule agonists of H2AX (AID 1224845; active means well fitted activation curve with a large enough effect in the signal ratio in the repeat runs, not every such curve was filed as active; the % refers to the signal ratio)
# Procedure, shortened: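 Phospho-H2AX Ser139 measured by HTRF (ex 320 nm; em 665 and 620 nm) after 24 hr antibody incubation. Compounds, 15 concentrations, 0.76% DMSO, were applied to CHO-K1 cells for 3hr at 37C before lysis.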
# [17] = target: Thyrotropin receptor (Homo sapiens) (UniProt P16473); experiment: qHTS assay to identify small molecule agonists of the thyroid stimulating hormone receptor (TSHR) signaling pathway (AID 1224843; calls by dose curve; further: nearly all actives have a fitted effect of over 45% in size)
# Sequence of Thyrotropin receptor (Homo sapiens) (P16473 whole entry, looked up): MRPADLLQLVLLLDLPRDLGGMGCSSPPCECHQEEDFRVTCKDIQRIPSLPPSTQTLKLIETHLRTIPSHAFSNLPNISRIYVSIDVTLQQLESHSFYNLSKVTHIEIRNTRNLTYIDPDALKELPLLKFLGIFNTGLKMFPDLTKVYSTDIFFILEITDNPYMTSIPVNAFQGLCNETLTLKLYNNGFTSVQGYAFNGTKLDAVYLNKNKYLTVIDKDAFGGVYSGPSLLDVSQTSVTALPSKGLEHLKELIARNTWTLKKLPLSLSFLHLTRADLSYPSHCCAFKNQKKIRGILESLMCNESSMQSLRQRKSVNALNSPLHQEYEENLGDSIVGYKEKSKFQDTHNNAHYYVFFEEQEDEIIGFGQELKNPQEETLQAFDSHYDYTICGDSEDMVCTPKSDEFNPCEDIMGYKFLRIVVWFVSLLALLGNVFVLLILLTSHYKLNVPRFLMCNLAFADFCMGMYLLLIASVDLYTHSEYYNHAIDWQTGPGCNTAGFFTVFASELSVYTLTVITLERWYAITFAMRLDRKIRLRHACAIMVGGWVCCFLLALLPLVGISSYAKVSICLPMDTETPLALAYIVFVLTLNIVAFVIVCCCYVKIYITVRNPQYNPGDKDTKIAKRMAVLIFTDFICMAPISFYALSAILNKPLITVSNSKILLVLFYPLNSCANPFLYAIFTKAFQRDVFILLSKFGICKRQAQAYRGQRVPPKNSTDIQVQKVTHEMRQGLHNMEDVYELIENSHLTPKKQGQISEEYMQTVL
# Procedure, shortened: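 A cell-based cAMP HTRF format was run in TSHR-transfected HEK293 cells, 800 per well. Treatment: 30 min, room temperature. Detection: 1 h with labelled cAMP and anti-cAMP cryptate. Concentration-response over 15 points, three replicates.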
# [18] = qHTS assay to identify small molecule agonists of the hypoxia (HIF-1) signaling pathway (AID 1224846; active means well fitted activation curve with a large enough effect in the signal ratio in the repeat runs, not every such curve was filed as active; the % refers to the signal ratio)
# Procedure, shortened: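 Agonist mode reporter screen. ME-180 cells stably expressing bla under HRE control received test compounds in DMSO for 17 hrs (37C, 5% CO2), and beta-lactamase activity was then detected with the CCF4-AM FRET substrate.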
# [19] = qHTS assay to identify small molecule agonists of the estrogen related receptor (ERR) signaling pathway from Tox21 library (AID 1224849; calls by dose curve; further: nearly all actives have a fitted effect of over 15% in size); details: ERR reporter cell line, ONE-Glo luciferase, 18 h; at 92.4 µM (top of the series) unless noted
# Procedure, shortened: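 Quantitative HTS in agonist format: NTP ERR cell line, compounds transferred in DMSO after 6 h plating, 18 h incubation at 37 C, ONE-Glo luminescence endpoint.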
Compound,Potency [1],Potency [2],Potency [3],Potency [4],Potency [5],Potency [6],Potency [7],Potency [8],Potency [9],Potency [10],Potency [11],Potency [12],Potency [13],Potency [14],Potency [15],Potency [16],Potency [17],outcome [18],"activity change, positive = activation [19]"
Nc1nc2ccc([N+](=O)[O-])cc2s1,inactive,inactive,inactive,inactive,–,–,–,–,–,–,–,–,–,–,–,–,–,–,–
Oc1cccc(O)c1O,inactive,–,inactive,inactive,inactive,inactive,inactive,inactive,inactive,8.56 µM (active),inactive,inactive,inactive,–,–,–,–,–,–
O=C(CCCN1CC=C(n2c(=O)[nH]c3ccccc32)CC1)c1ccc(F)cc1,inactive,–,inactive,inactive,–,–,inactive,–,–,–,inactive,–,–,33.5 µM (active),inactive,inactive,–,–,–
CC1=Nc2ccc3ccccc3c2C1(C)C,–,–,inactive,inactive,–,–,–,inactive,–,inactive,inactive,–,inactive,inactive,inactive,inactive,inactive,inactive,-35.4%
NC1[C@H]2CN(c3nc4c(cc3F)c(=O)c(C(=O)O)cn4-c3ccc(F)cc3F)C[C@@H]12 (some centres undefined),inactive,–,inactive,inactive,inactive,–,–,inactive,inactive,–,inactive,inactive,inactive,–,inactive,inactive,inactive,inactive,59.2% [at 42.5 µM] (active)
O=C=Nc1cccc(C(F)(F)F)c1,–,–,inactive,inactive,inactive,inactive,–,inactive,–,inactive,–,60.7 µM (active),–,–,inactive,inactive,inactive,inactive,–
COc1cc(C(=O)NCCCCCC(=O)O)cc(OC)c1OC,inactive,inactive,inactive,inactive,inactive,inactive,inactive,inactive,inactive,inactive,inactive,inactive,inactive,–,inactive,inactive,inactive,inactive,–
O=Cc1c2ccccc2c(Cl)c2ccccc12,–,inactive,inactive,inactive,inactive,inactive,–,–,13.3 µM (active),inactive,inactive,9.45 µM (active),–,–,inactive,inactive,–,–,-33.4% [at 42.5 µM]
C/C=C(/C(=C/C)c1ccc(O)cc1)c1ccc(O)cc1,inactive,–,inactive,inactive,–,inactive,inactive,–,–,–,inactive,–,–,–,inactive,inactive,inactive,–,–
CCOc1ccc(Cc2nccc3cc(OCC)c(OCC)cc23)cc1OCC,inactive,–,12 µM (active),–,inactive,–,inactive,–,–,–,inactive,–,6.01 µM (active),–,inactive,inactive,inactive,inactive,–
